# Source: PubChem BioAssay (National Center for Advancing Translational Sciences (NCATS))
# Most compounds without a hit are left out; they make up all but 5.7% or so of the library.
# Giardia kill = Small Molecules that selectively kill Giardia lamblia: qHTS; Giardia lamblia trophozoite viability; activity change, % at 7.66 µM, hits read low; 340,000 tested, 0.15% active; AID 540267, 2011; in the data active = activity change below about -80%; inconclusive = between about -30% and that limit;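 note: parasites exposed to compound for two days anaerobically before the ATP read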
#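 Killing of trophozoites was scored by loss of ATP luminescence after a 48 hrs anaerobic exposure to compounds at 37 deg C, using 100 cells per well.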
# Nrf2 block = Nrf2 qHTS screen for inhibitors; 360,000 tested, 2.1% active; Potency, µM (top dose mostly 46 µM), for the others: at the highest dose activity change, negative = inhibition, hits mostly inhibitors; A549 ARE-Fluc reporter, luciferase luminescence, 18-24 h; note: potency is the fitted concentration of half-maximal effect; nearly all actives have a fitted effect of over 60% in size
#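 Cells were seeded and rested 2 h, then exposed to compounds for 18-24 h. CellTiter-Fluor was read first as a viability measure. BugLite was added 15 min before the final luminescent read of ARE-luciferase activity in A549 cells.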
# KB-3-1 cytotox = qHTS assay for MDR1-selective chemotherapeutics: Primary screen using the parental adenocarcinoma cell KB-3-1; KB-3-1 viability, CellTiter-Glo ATP luminescence, 72 h; Potency, µM (highest dose often 46.1 µM), hits mostly cytotoxic; 400,000 tested, 1.4% active; note: potency is the fitted concentration of half-maximal effect; nearly all actives have a fitted effect of over 60% in size
#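 Here the drug-naive KB-3-1 line serves as comparator for MDR sub-line selectivity; cells received compound titrations, 72 h at 37 °C, then CellTiter-Glo readout.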
# A549 viability = Nrf2 qHTS screen for inhibitors: counterscreen for cytotoxicity; A549 ARE-Fluc cells, CellTiter-Fluor viability, 18-24 h; Potency, µM (titrated, usually from 46 µM), without a hit: top-dose activity change, negative = cytotoxicity, hits mostly inhibitors; 390,000 tested, 0.16% active; AID 504648, 2011; note: potency is the fitted concentration of half-maximal effect
#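 A549 ARE-Fluc cells in 5% FBS OPTI-MEM, 5000 cells/well, rested 2 h then exposed to compounds in concentration-response for 18-24 h at 37 °C. Viability by CellTiter-Fluor fluorescence (Ex 405/Em 525) after 30 min; luciferase luminescence (BugLite, 15 min, RT) read afterwards.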
# KB-V1 MDR tox = qHTS assay for MDR1-selective chemotherapeutics: Primary screen using the drug-selected MDR subline cells KB-V1. KB-V1 MDR cells viability, CellTiter-Glo, 72 h. Potency, µM (highest dose often 46.1 µM), usual class: cytotoxic. 400,000 tested, 3.4% active; note: potency is the fitted concentration of half-maximal effect; nearly all actives have a fitted effect of over 60% in size
#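 Drug-selected KB-V1 cells, grown in DMEM lacking phenol red with 10% FBS, receive compound titrations; after three days at 37 degrees C, surviving cell ATP is quantified by CellTiter-Glo luminescence and responses normalized and curve-fitted.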
# PI4K2A inh = qHTS for small molecular inhibitors of PI4K2A. Phosphatidylinositol 4-kinase type 2-alpha (Homo sapiens), Q9BTU6. purified PI4K2A, ADP-Glo luminescence, 1 h; active compounds read low. activity change, negative = inhibition, % at 76.9 µM. 420,000 tested, 0.13% active. AID 1346378, 2018; in the data active = activity change below about -50%; inconclusive = mostly about -30% to -49%;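 note: -100% = wells without enzyme as full effect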
# Target sequence (Q9BTU6 whole entry, looked up): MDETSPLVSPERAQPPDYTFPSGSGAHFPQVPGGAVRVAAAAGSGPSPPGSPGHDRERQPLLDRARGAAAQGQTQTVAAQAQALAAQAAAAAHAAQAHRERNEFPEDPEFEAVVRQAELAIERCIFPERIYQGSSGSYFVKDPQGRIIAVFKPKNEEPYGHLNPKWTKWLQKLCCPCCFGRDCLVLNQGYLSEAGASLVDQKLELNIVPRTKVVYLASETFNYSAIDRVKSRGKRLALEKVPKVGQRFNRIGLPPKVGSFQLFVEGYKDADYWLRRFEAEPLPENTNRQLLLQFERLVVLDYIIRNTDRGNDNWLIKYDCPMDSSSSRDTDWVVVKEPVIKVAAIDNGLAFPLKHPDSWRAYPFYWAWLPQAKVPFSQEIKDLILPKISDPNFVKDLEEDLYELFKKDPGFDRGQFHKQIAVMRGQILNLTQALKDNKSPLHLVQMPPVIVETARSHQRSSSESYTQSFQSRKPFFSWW
#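 PI4K2A activity was measured by ADP-Glo luminescence: enzyme (4 ug/mL stock) and phosphatidylinositol (1.2 mM stock) in Tris pH 7.5/MgCl2/EGTA/Triton X-100 buffer were reacted with ATP (300 microM stock) for one hour at ambient temperature.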
# Starred values were filed as active, the others as inactive; i = inactive; u = inconclusive; x = no result given. Unless noted, calls come from the whole dose curve; as a rule, active = well fitted curve in the direction sought with a large enough effect; inconclusive = small, poorly fitted or top-dose-only effect, or another doubt; inactive = no such curve, though single readings can be large; an effect the other way counts as inactive or inconclusive. Unless noted, % is set by controls: 0 for no effect and ±100 for the full control effect.
SMILES,Giardia kill,Nrf2 block,KB-3-1 cytotox,A549 viability,KB-V1 MDR tox,PI4K2A inh
CCCCCCCC(=O)NNC(=O)c1c(O)c2ccccc2n(CC)c1=O,2,25%,u,0%,18µM*,4
Clc1ccc(-n2c(SCc3cccc4ccccc34)nnc2-c2ccco2)cc1,x,x,x,x,x,3
O=C(CCN1CCN(c2ccccc2)CC1)N/N=C/c1ccc([N+](=O)[O-])o1,u,21µM*,u,u,u,1
CCOc1ccc(S(=O)(=O)Nc2nc3ccccc3nc2Nc2ccc(OC)cc2)cc1,x,26µM*,i,-18%,i,-6
Cc1cc(C(=O)COC(=O)c2ccc(O)cc2O)c(C)n1-c1ccc(OC(F)F)cc1,-9,u,16µM*,-12%,u,0
CC(=O)Nc1ccc(-c2ccnc3c2CC(C(=O)NCC2CC2)O3)cc1 (configuration not stated),x,x,u,x,i,1
COc1ccc(C(=O)Nc2nc(-c3ccccn3)cs2)cc1S(=O)(=O)N1CCOCC1,-7,16µM*,i,-3%,i,-2
C#CCNC(=O)C[C@H]1C[C@@]2(C(=O)OC)C(=C[C@H](C(C)C)O[C@@H]2C2CC2)N(CCC2=CCCCC2)C1=O,x,x,x,x,x,-5
CC(OC(=O)/C=C/c1cccs1)C(=O)NC1CCCCC1C (configuration not stated),11,-8%,i,-12%,i,-2
CCC(C)[C@H](NC(=O)[C@H](CC(C)C)NC(=O)OC(C)(C)C)C(=O)N[C@@H](Cc1ccccc1)C(=O)OC (some centres not stated),x,x,x,x,x,0
COc1ccccc1C(O)c1nccn1Cc1ccccc1 (configuration not stated),5,-2%,i,-8%,i,x
CCN(CC)C(=O)[C@H]1CC(CC(=O)NCC23CC4CC(CC(C4)C2)C3)C(=O)N2CCc3c([nH]c4ccc(OC)cc34)[C@]12C (some centres not stated),u,23µM*,i,-7%,i,-2
Cc1cccc(C)c1N1CCN(C(c2cc3ccccc3o2)c2nnnn2C(C)(C)C)CC1 (configuration not stated),x,x,5.8µM*,x,2.6µM*,-7
CN1C/C(=C/c2cccnc2)C(=O)/C(=C/c2cccnc2)C1,-1,10%,u,0%,15µM*,-12
CCC(C)OC(=O)C[N+](C)(C)CCOC1CC2CCC1(C)C2(C)C (configuration not stated),9,20%,21µM*,0%,i,5
C=CCN1C(=O)[C@@H](CC(=O)NCc2cccs2)[C@]2(C(=O)OC)CCCCC=C12,x,x,x,x,x,-4
CC(=O)[C@@]1(O)CC[C@H]2[C@@H]3CCC4=CC(=O)CC[C@]4(C)[C@H]3CC[C@@]21C,-8,-14%,i,0%,i,-11
O=C(NCC1CCCO1)C(c1cccs1)N(Cc1ccccc1)C(=O)c1ccc(-c2ccccc2)[nH]1 (configuration not stated),-26,u,i,-13%,3.7µM*,-3
COC(=O)c1ccc(C[n+]2ccccc2)cc1,-7,-25%,i,1%,i,-1
CC1CCN(S(=O)(=O)c2cccc(C(=O)O)c2)CC1,-7,x,i,-1%,i,-2
O=[S+]([O-])(c1c(F)cccc1F)N1CCN([S+](=O)([O-])c2c(F)c(F)c(F)c(F)c2F)CC1,x,-8%,x,-4%,x,x
CCCCn1c(NC(=O)c2ccccc2)c(C#N)c2nc3ccccc3nc21,7,u,u,-6%,5.2µM*,-2
Cc1ccc(CNC(=O)CNC(=S)N(Cc2ccccc2)Cc2cccnc2)cc1,6,4%,i,0%,i,-2
COc1ccc(NC(=O)C#Cc2ccccc2)cc1,12,-27%,21µM*,-11%,i,-2
CCOC(=O)c1c2c3c(cccc3n(C)c1=O)C(=O)c1ccccc1-2,-5,-17%,u,-12%,21µM*,2
